# Assay outcomes from PubChem BioAssay.
# USP28 block: inhibitors of human USP28 deubiquitinase; hit rate 3% among 47,000; purified USP28, Ub-rhodamine cleavage fluorescence, 30 min; inhibition, % at 25 µM; Ubiquitin carboxyl-terminal hydrolase 28 (Homo sapiens), Q96RU2
# Target sequence (Q96RU2 whole entry, looked up): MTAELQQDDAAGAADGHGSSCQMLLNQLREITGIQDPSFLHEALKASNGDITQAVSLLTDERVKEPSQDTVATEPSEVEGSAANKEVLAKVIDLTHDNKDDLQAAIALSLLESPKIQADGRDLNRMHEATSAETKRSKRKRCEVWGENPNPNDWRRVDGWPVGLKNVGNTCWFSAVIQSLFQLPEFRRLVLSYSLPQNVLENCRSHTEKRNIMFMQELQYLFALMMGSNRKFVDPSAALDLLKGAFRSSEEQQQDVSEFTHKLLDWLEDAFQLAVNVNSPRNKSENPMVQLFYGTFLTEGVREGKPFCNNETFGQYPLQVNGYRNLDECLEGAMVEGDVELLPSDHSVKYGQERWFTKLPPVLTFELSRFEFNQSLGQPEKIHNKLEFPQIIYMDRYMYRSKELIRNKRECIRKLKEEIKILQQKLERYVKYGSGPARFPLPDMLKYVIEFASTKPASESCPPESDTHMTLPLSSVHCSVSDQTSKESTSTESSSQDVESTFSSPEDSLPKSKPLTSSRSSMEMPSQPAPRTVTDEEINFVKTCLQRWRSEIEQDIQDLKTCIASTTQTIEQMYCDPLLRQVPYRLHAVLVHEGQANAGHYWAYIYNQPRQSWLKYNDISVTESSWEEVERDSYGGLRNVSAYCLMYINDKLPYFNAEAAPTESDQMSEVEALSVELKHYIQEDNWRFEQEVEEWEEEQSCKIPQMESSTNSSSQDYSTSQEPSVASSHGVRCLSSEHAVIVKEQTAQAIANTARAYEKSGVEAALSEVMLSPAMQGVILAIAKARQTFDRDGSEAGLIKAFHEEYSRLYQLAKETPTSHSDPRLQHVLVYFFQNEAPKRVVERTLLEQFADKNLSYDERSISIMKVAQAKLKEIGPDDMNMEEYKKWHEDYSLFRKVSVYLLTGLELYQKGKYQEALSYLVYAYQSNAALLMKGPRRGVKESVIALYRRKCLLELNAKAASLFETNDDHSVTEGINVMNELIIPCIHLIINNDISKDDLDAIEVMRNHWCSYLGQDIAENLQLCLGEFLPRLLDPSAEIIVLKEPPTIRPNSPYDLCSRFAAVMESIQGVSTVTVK
# USP30 inh: inhibitors of human USP30 deubiquitinase. purified USP30, Ub-rhodamine cleavage fluorescence. inhibition, % at 25 µM. AID 1645860, 2021. Ubiquitin carboxyl-terminal hydrolase 30 (Homo sapiens), Q70CQ3. hit rate 5.3% among 47,000
# Starred values were filed as active, the others as inactive. Sampled rows, rich in hits. Any-hit rate of the full collection: about 7%. No stated cut-off is given here; in the data, active means inhibition above about 30%; inactive means the rest.
SMILES,USP28 block,USP30 inh
CC(Oc1ccc(F)cc1)c1nnc(C2(c3ccc(Cl)cc3)CCOCC2)o1 (stereo not given),6,27
COc1ncccc1CNC(=O)NC1CCCCC1,7,10
Cc1ccc(NS(=O)(=O)c2cccc(C(=O)NC3CCN(Cc4ccccc4)CC3)c2)c(C)c1,5,2
COc1ccc(C(=O)C(C)OC(=O)c2cccc(S(=O)(=O)Nc3cc([N+](=O)[O-])ccc3OC)c2)c(OC)c1 (stereo not given),18,31*
CC(=O)c1cccc(NC(=O)c2ccc(CN(c3ccc(C)c(C)c3)S(C)(=O)=O)cc2)c1,73*,23
Cc1ccc(-c2nc(-c3cccc(-c4ccnn4C)c3)no2)cc1F,-5,-1
Cc1cc2nc(Oc3cccc(C(F)(F)F)c3)c3ccccc3n2n1,17,49*
COC(=O)c1ccc2c(=O)n(CCCCCC(=O)NCCc3ccccc3Cl)c(=O)[nH]c2c1,-15,-2
COc1ccc(Cn2ccc3nc(N4CCOCC4)c(C#N)cc3c2=O)cc1,31*,54*
Cc1ccccc1NC(=O)c1cc(S(=O)(=O)N2CCCCCC2)ccc1Cl,24,63*
CCOC(=O)c1cc2c(ccn2-c2ccc(F)cc2)n1CC(=O)NC1CCCCC1,14,0
COc1cccc(NC(=O)N2CCN(C3=CC4=NC(C)CN4C=N3)CC2)c1 (stereo not given),20,0
CCc1ccc(C(=O)COC(=O)c2cccnc2Nc2ccccc2F)cc1,0,-10
COc1cccc(C2CC(=O)Nc3ccsc32)c1OCc1ccccc1 (stereo not given),24,41*
O=C(c1cccnc1)N1CCC2(CC1)CC1(CO2)Nc2ccccc2-n2cccc21 (stereo not given),0,-10
O=C(CCc1nnc2n(Cc3ccccc3)c(=O)c3ccccc3n12)NCc1cccnc1,9,38*
COc1cccc(CNC(=O)c2cc(S(=O)(=O)N3CCOCC3)ccc2Cl)c1,-4,0
CSc1ncccc1C(=O)Nc1ccnn1Cc1ccccn1,-10,-16
CCC1(CC)Oc2ccc(C(=O)CCN(C)C)cc2O1,14,35*
Cc1nc(-c2ccc(-c3noc(-c4ccnn4C)n3)cc2)cs1,0,40*
CCOc1ccc(C(=O)C2CC(=O)Nc3c2c(C)nn3-c2ccc(CC)cc2)cc1 (stereo not given),10,27
COc1ccc(Cn2nnc(C(=O)NC3CCCCC3)c2-n2cccc2)cc1,42*,11
CCn1nccc1C(=O)N1CCCC2(C1)Nc1ccccc1NC2=NC(C)(C)C (stereo not given),-35,-176
O=C(c1cc(C2CC2)[nH]n1)N1CCC(Cc2ccccc2)CC1,21,32*
CCn1nnc2cc(C(=O)NCc3ccc4c(c3)OCO4)ccc21,5,-19
SMILES,USP28 block,USP30 inh
Cc1cc2nc(Oc3ccc(Br)cc3F)c3ccccc3n2n1,10,11
COc1ccc2[nH]cc(S(=O)(=O)c3ccc(C)c(F)c3)c(=O)c2c1,14,43*
Cc1cccc(C)c1NC(=O)C(c1ccc2c(c1)OCO2)N1CCOCC1 (stereo not given),5,29
CSc1cccc(NC(=O)CCc2nc3cccnc3n2Cc2ccccc2)c1,-15,-44
COc1cccc2c1C(=O)c1ccc3c(c1C2=O)C(=O)CC(C)(O)C3 (stereo not given),0,22
CCOc1ccc2nc(SCc3cn4cc(Cl)ccc4n3)[nH]c2c1,41*,21
CCc1cc(C2CCCN2S(=O)(=O)c2ccc3c(c2)OCCN3C(C)=O)on1 (stereo not given),39*,-45
COc1ccc(C(=O)Nc2ccc(-c3nc4ccccc4[nH]3)cc2)cc1S(=O)(=O)N1CCOCC1,10,50*
CCNc1nc(SCc2ccc(C)cc2)nc2c1CCCC2,27,39*
O=C(CSCc1ccccc1F)NCc1ccc(F)cc1,-3,-4
O=C(CCC1=NS(=O)(=O)c2ccccc2N1)NCCc1ccc(Cl)cc1,-1,1
Cc1cccc(NCc2cc(=O)n3cccc(C)c3n2)c1C,-16,-134
Cc1ccc(-n2nnnc2CNS(=O)(=O)c2ccccc2)cc1,14,18
Cc1nc2nc(CN(C(=O)C(C)C)c3ccccc3)nn2c(C)c1Cl,0,0
O=C1CC(c2ccco2)Cc2[nH]c(=O)c(C(=O)Nc3ccc(Cl)cc3)cc21 (stereo not given),35*,-36
Cc1ccc(Cn2nnc(-c3noc(-c4ccc[nH]4)n3)c2C)cc1,62*,22
C[C@]12CN(Cc3ccccc3)C[C@H]1NC(=O)c1ccccc1C2=O,7,13
COc1ccccc1-c1nc(Cn2nnc(C(=O)Nc3cc(C)cc(C)c3)c2N)c(C)o1,0,35*
